Screening results from PubChem.
A selection: hits, their analogues and other compounds. The true share with any hit is near 28%.
PLK1 kinase inh: human PLK1 kinase inhibitors, primary screen, biochemical, TR-FRET. 97,000 tested, 0.53% active. inhibition, % at 10 µM. Serine/threonine-protein kinase PLK1 (Homo sapiens), P53350. recombinant PLK1 kinase, TR-FRET peptide phosphorylation;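 active means inhibition of 50% or more in the single-concentration screen; inactive means inhibition below 50%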
CYP2C9 act: human CYP2C9 activators, primary screen, biochemical, luminescence; AID 1024, 2008; activation factor at 5 µM; recombinant CYP2C9, luciferin-H conversion; hits give high values; factor 1 = untreated enzyme, 0 = blocked; 96,000 tested, 1.4% active;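 active means activation factor of 2 or more for CYP2C9 at a 5 µM dose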
Target sequence (P11712 whole entry, looked up): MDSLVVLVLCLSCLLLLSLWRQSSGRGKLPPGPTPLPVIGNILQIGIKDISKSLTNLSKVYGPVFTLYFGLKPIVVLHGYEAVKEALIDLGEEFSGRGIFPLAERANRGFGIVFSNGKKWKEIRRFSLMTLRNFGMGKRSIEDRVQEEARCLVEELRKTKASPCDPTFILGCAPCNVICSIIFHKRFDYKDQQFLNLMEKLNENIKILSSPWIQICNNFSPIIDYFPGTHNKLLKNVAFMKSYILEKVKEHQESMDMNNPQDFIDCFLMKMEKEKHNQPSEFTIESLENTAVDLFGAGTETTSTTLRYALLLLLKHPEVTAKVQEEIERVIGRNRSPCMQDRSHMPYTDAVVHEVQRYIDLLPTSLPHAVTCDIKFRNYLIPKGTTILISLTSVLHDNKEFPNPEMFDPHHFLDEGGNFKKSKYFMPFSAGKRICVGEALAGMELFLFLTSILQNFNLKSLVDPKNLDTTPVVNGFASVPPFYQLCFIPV
CYP2C19 act: human CYP2C19 activators, primary screen, biochemical, luminescence; recombinant CYP2C19, luciferin-H EGE luminescence; hits give high values; 0 = fully inhibited enzyme, 1 = untreated enzyme; activation factor at 5 µM; Cytochrome P450 2C19 (Homo sapiens), P33261; 96,000 tested, under 10 active; AID 1025, 2008;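 active means activation factor of at least 2 at 5 µM in the primary screen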
CYP2C19 inh: blockers of cytochrome P450 2C19 activity – biochemical, luminescence, ADME assay, primary screen; P33261; CYP2C19 Supersomes, luciferin-H EGE luminescence, 30 min; inhibition, % at 5 µM; 96,000 tested, 21% active; AID 778, 2007;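 active means CYP2C19 inhibition above a set limit at 5 µM in the primary screen, cut at about 50% in these data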
PLK1 PBD inh: Plk1 polo box domain binding inhibitors, primary screen, biochemical, fluorescence polarization; Serine/threonine-protein kinase PLK1 (Homo sapiens), P53350; Plk1 PBD phosphopeptide binding; inhibition, %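 (tested at about 20 µM)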; 97,000 tested, 0.13% active; in the data active means inhibition above about 34%, passing the limit was not always enough
CYP2C9 inh: blockers of cytochrome P450 2C9 activity – biochemical, luminescence, ADME assay, primary screen; AID 777, 2007; CYP2C9 Supersomes, luciferin-H conversion; inhibition, % at 5 µM; P11712; 96,000 tested, 20% active;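 active means blocking of liver enzyme CYP2C9 beyond about 50% at 5 µM, limit read from the data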
Each line names hits and unclear results; the compound was inactive in the other large screens.

CCCCc1nc2ccccc2c(=O)n1-c1ccccc1O	CYP2C19 inh 54
Cc1nc2cc(C(F)(F)F)ccc2n1C1CCN(Cc2nnnn2CCc2ccccc2)CC1	none (no result: CYP2C9 act, CYP2C19 act, CYP2C19 inh, CYP2C9 inh)
CCC(=NCc1ccc2c(c1)OCO2)c1c(O)n(C)c(=O)n(C)c1=O	CYP2C9 inh 61.6
COc1ccc(OCC(=O)N2CCN(C(C)C)CC2)cc1	none (no result: CYP2C9 act, CYP2C19 act, CYP2C19 inh, CYP2C9 inh)
CCCC1(CCC)C(=O)NC(=Nc2ccccc2)NC1=O	CYP2C9 inh 54
Cc1ccc2c(c1)CC1(CN2C)C(=O)NC(=O)N(c2cc(C)ccc2C)C1=O (stereo unspecified)	CYP2C9 inh 59
CN(C)C(=O)Oc1c(Cl)cc(Cl)c2ccccc12	CYP2C9 act 3.1
CC(c1ccccc1F)n1cc(C(=O)Nc2ccc3nc[nH]c3c2)nn1 (stereo unspecified)	none
COc1ccccc1CN1CCCCC1c1cccnc1 (stereo unspecified)	CYP2C19 inh 50
Cc1ccc(-n2nc(C)c3c2NC(=O)CSC3c2ccc3c(c2)OCO3)cc1 (stereo unspecified)	none (no result: PLK1 kinase inh, PLK1 PBD inh)
O=C(c1ccc(CS(=O)(=O)c2ccc(Br)cc2)o1)N1CCC2(CC1)OCCO2	CYP2C9 inh 54
Cn1c2ccccc2c2cnn(CC(=O)N3CCC4(CC3)OCCO4)c(=O)c21	CYP2C19 inh 57.0
CCOC(=O)c1c(C)n(Cc2ccccc2)c2ccc(OCC(O)Cn3nc(C)nc3C)cc12 (stereo unspecified)	CYP2C19 inh 54, CYP2C9 inh 62 (no result: PLK1 kinase inh, PLK1 PBD inh)
CCCCCCn1c(O)c(C=NCCCn2ccnc2)c(=O)[nH]c1=O	CYP2C9 inh 93.4
c1ccc(CNC2=NCCS2)cc1	none
CCOc1ccc(-n2c(O)c(C=NCCCn3ccnc3)c(=O)[nH]c2=O)cc1	none
O=C(NCc1ccccn1)c1ccccc1Cl	none
CCCCn1c(O)c(C(CC)=NCc2cc(OC)cc(OC)c2)c(=O)[nH]c1=O	CYP2C19 inh 86.6, CYP2C9 inh 94.5
O=C(N/N=C1/CN2CCC1CC2)c1cccc(O)c1	none
CCOc1ccccc1N1C(=O)NC(=O)C(CCc2ccncc2)(CCc2ccncc2)C1=O	none (no result: CYP2C9 act, CYP2C19 act, CYP2C19 inh, CYP2C9 inh)
COc1ccc(N=C(C)c2c(O)n(C3CCCCC3)c(=O)[nH]c2=O)c(OC)c1	none
CCC(C)C12CN3CCN(CC(C)(C3)C1=O)C2 (stereo unspecified)	CYP2C19 inh 76, CYP2C9 inh 77
O=C(NC(Oc1ccccc1)C(Cl)(Cl)Cl)c1ccccc1 (stereo unspecified)	none
O=c1c2ccccc2[nH]c(=S)n1-c1ccc2c(c1)OCO2	CYP2C19 inh 97, CYP2C9 inh 83
COc1ccc(CCN(C)Cc2c(F)cccc2F)cc1OC	CYP2C19 inh 80
CC(C(=O)c1c[nH]c2ccccc12)N1CCc2ccccc2C1 (stereo unspecified)	CYP2C9 inh 76
Cn1cccc1CNCCc1ccccc1F	none
c1ccc(CN2CCN(Cc3ccc4c(c3)OCCO4)CC2)cc1	none
CN(C)C=C1C(=O)N(C2CCCCC2)C(=O)N(C2CCCCC2)C1=O	none
O=C(c1ccc(CS(=O)(=O)c2ccccc2)o1)N1CCC2(CC1)OCCO2	CYP2C19 inh 81
Cc1ccc(Cn2nnnc2CN2CCC(n3nnc4cc(C)ccc43)CC2)cc1	CYP2C19 inh 91, CYP2C9 inh 96 (no result: PLK1 kinase inh, PLK1 PBD inh)
CC(C)C12CN3CCN(CC(C3)C1O)C2 (stereo unspecified)	none
CCSc1cc(C2C(C#N)=C(N)Oc3n[nH]c(C)c32)c(C)o1 (stereo unspecified)	CYP2C19 inh 92, CYP2C9 inh 67
Cc1cccc(CS(=O)(=O)Cc2ccc(C(=O)N3CCC4(CC3)OCCO4)o2)c1	CYP2C9 inh 58 (no result: PLK1 kinase inh, PLK1 PBD inh)
CC(O)(CS(=O)(=O)c1ccccc1)C(=O)Nc1ccc(C(F)(F)F)cc1 (stereo unspecified)	CYP2C19 inh 65
COc1cc2c(cc1OC)C(C(=O)N1CCC3(CC1)OCCO3)C(c1ccccc1F)N(C)C2=O (stereo unspecified)	none (no result: CYP2C9 act, CYP2C19 act, CYP2C19 inh, CYP2C9 inh)
CN(C)CC1CSCCC1(O)c1ccccc1Cl (stereo unspecified)	none (no result: CYP2C9 act, CYP2C19 act, CYP2C19 inh, CYP2C9 inh)
c1ccc2c(CN3CCCCCCC3)c[nH]c2c1	none
COc1ccc(OC)c(N2C(=O)NC(=O)C3(Cc4cc(C)ccc4N(C)C3)C2=O)c1 (stereo unspecified)	CYP2C9 inh 80
O=C(CF)NC(Nc1cccc2cccnc12)C(Cl)(Cl)Cl (stereo unspecified)	CYP2C19 inh 89
Nc1ccc(N2CCN(Cc3ccccc3Cl)CC2)c(Cl)c1	CYP2C19 inh 97, CYP2C9 inh 86
O=C(Nc1ccc(F)cc1F)c1cccnc1Oc1cccc(C(F)(F)F)c1	none
C[C@H]1CCCC(=O)CCC/C=C/c2cc(O)cc(O)c2C(=O)O1	CYP2C19 inh 88, CYP2C9 inh 90
Cc1ccsc1-c1nc(CSCC(=O)N2CCC3(CC2)OCCO3)c(C)o1	CYP2C19 inh 67
O=C1NC(=O)C2(Cc3c(nc4ccccn4c3=O)N3CCCCCC32)C(=O)N1Cc1ccccc1 (stereo unspecified)	CYP2C19 inh 73, CYP2C9 inh 89
CCCCn1c(O)c(C(C)=NCc2cc(OC)cc(OC)c2)c(=O)[nH]c1=O	CYP2C19 inh 86.6, CYP2C9 inh 98.0
COc1ccc(CCNCc2ccccn2)cc1OC	none
CCN1/C(=C\C=C\C2=[N+](CC)c3ccccc3C2(C)C)C(C)(C)c2ccccc21	PLK1 kinase inh 53, CYP2C19 inh 92, CYP2C9 inh 69
COc1ccc(C=C2C(=O)N(C)C(=O)N(C)C2=O)cc1CSc1ccccn1	CYP2C19 inh 58
CCC(=Nc1ccc(OC)cc1OC)c1c(O)n(C)c(=O)n(C)c1=O	none
COc1ccc2c(c1)c(C(=O)O)c(C)n2C(C)C	none (no result: CYP2C9 act, CYP2C19 act, CYP2C19 inh, CYP2C9 inh)
O=C1C2CCCN2C(c2cccs2)N1c1ccccn1 (stereo unspecified)	none
Cc1ccc(C)c(CN2CCC(n3nnc4cc(F)ccc43)CC2)c1	none
OC(c1ccccc1)(c1ccccc1)C1CCNCC1	CYP2C9 inh 60
FC(F)(F)c1ccc2c(c1)nnn2C1CCN(Cc2nnnn2Cc2ccccc2)CC1	CYP2C9 inh 93 (no result: PLK1 kinase inh, PLK1 PBD inh)
CCC(C)n1c(O)c(C(c2ccccn2)c2c(O)n(C(C)CC)c(=S)[nH]c2=O)c(=O)[nH]c1=S (stereo unspecified)	none
CCCc1nc2ccccc2c(=O)n1-c1cccc(OC)c1	CYP2C19 inh 51
COc1cccc(N2C(=O)NC(=O)C3(Cc4cc(C)ccc4N(C)C3)C2=O)c1 (stereo unspecified)	CYP2C9 inh 84
O=C(c1cc(S(=O)(=O)N2CCCCC2)ccc1F)N1CCC2(CC1)OCCO2	none
COc1cc(CN2C(=O)NC(=O)C3(Cc4cc(C)ccc4N(C)C3)C2=O)cc(OC)c1 (stereo unspecified)	none (no result: PLK1 kinase inh, PLK1 PBD inh)
